# Source: article PMC11006913
# Where a chain is given by its changes, count along the chain named.
# Tests used:
# Experiment in all cases: PBM; 200 nM protein, PBS
# Conditions in all cases: dsDNA, one strand shown
# ALX4 [1] = molecular target: ALX4 (Homo sapiens, UniProt Q9H161 200-286)
# PAX4 [2] = molecular target: T1, PAX4 (Homo sapiens, UniProt O43316 9-242, R200K)
# T1 sequence: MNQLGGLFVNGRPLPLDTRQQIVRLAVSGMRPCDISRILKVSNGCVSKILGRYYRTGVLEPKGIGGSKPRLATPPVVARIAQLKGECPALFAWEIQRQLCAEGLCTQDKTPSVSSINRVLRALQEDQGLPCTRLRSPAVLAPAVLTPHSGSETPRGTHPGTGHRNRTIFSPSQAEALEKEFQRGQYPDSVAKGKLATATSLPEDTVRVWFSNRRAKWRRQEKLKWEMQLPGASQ
# PRRX1 [3] = molecular target: PRRX1 (Homo sapiens, UniProt P54821 80-166, F113S)
# PAX4 [4] = molecular target: T2, PAX4 (Homo sapiens, UniProt O43316 9-242)
# T2 sequence: T1 sequence with K192R
# HOXB6 = HOXB6 (Homo sapiens, UniProt P17509 132-218, K202E)
# ALX4 [5] = molecular target: ALX4 (Homo sapiens, UniProt Q9H161 200-286, Q225E)
# ALX3 [6] = molecular target: ALX3 (Homo sapiens, UniProt O95076 139-225, N203Q)
# PAX4 [7] = molecular target: T3, PAX4 (Homo sapiens, UniProt O43316 9-242, R200Q)
# T3 sequence: T1 sequence with K192Q
# ALX1 = ALX1 (Homo sapiens, UniProt Q15699 118-204, L144R)
# PAX4 [8] = molecular target: T4, PAX4 (Homo sapiens, UniProt O43316 9-242, F177V)
# T4 sequence: T1 sequence with F169V, K192R
# ALX3 [9] = molecular target: ALX3 (Homo sapiens, UniProt O95076 139-225)
# PAX4 [10] = molecular target: T5, PAX4 (Homo sapiens, UniProt O43316 9-242, F177Y)
# T5 sequence: T1 sequence with F169Y, K192R
# ALX3 [11] = molecular target: ALX3 (Homo sapiens, UniProt O95076 139-225, L168Q)
# ALX3 [12] = molecular target: ALX3 (Homo sapiens, UniProt O95076 139-225, L168V)
# PAX4 [13] = molecular target: T6, PAX4 (Homo sapiens, UniProt O43316 9-242, R227W)
# T6 sequence: T1 sequence with K192R, R219W
# ALX3 [14] = molecular target: ALX3 (Homo sapiens, UniProt O95076 139-225, N203S)
# HOXC10 [15] = molecular target: HOXC10 (Homo sapiens, UniProt Q9NYD6 254-340)
# HOXC10 [16] = molecular target: HOXC10 (Homo sapiens, UniProt Q9NYD6 254-340, K271E)
# PROP1 [17] = molecular target: PROP1 (Homo sapiens, UniProt O75360 56-141)
# PROP1 [18] = molecular target: PROP1 (Homo sapiens, UniProt O75360 56-141, R99H)
# PROP1 [19] = molecular target: PROP1 (Homo sapiens, UniProt O75360 56-141, F88S)
# CRX = CRX (Homo sapiens, UniProt O43186 26-111, R41L)
# PRRX1 [20] = molecular target: PRRX1 (Homo sapiens, UniProt P54821 80-166)
# HOXA4 = HOXA4 (Homo sapiens, UniProt Q00056 201-287, W262F)
# VAX1 [21] = molecular target: VAX1 (Homo sapiens, UniProt Q5SQQ9 86-172)
# VAX1 [22] = molecular target: VAX1 (Homo sapiens, UniProt Q5SQQ9 86-172, T142I)
# VAX1 [23] = molecular target: VAX1 (Homo sapiens, UniProt Q5SQQ9 86-172, K157R)
# VAX1 (Homo sapiens, UniProt Q5SQQ9 86-172, K157R), sequence (Q5SQQ9 86-172 K157R): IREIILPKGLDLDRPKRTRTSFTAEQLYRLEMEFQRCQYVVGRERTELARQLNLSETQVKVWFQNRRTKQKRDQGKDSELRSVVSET
# ALX4 (Homo sapiens, UniProt Q9H161 200-286), sequence (Q9H161 200-286): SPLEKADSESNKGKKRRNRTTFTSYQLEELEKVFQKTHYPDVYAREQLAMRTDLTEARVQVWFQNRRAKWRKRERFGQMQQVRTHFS
# HOXC10 (Homo sapiens, UniProt Q9NYD6 254-340, K271E), sequence (Q9NYD6 254-340 K271E): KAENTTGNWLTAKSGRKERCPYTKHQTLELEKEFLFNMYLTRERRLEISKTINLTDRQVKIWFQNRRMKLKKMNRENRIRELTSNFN
# HOXC10 (Homo sapiens, UniProt Q9NYD6 254-340), sequence (Q9NYD6 254-340): as the sequence (Q9NYD6 254-340 K271E) above, with E18K counted along it
# ALX4 (Homo sapiens, UniProt Q9H161 200-286, Q225E), sequence (Q9H161 200-286 Q225E): as the sequence (Q9H161 200-286) above, with Q26E counted along it
# PRRX1 (Homo sapiens, UniProt P54821 80-166, F113S), sequence (P54821 80-166 F113S): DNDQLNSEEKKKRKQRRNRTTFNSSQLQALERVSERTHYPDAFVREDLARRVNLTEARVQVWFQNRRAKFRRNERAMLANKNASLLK
# PROP1 (Homo sapiens, UniProt O75360 56-141, F88S), sequence (O75360 56-141 F88S): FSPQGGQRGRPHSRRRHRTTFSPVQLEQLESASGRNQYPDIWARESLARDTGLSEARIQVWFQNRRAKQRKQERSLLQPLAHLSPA
# VAX1 (Homo sapiens, UniProt Q5SQQ9 86-172), sequence (Q5SQQ9 86-172): as the sequence (Q5SQQ9 86-172 K157R) above, with R72K counted along it
# HOXB6, sequence (P17509 132-218 K202E): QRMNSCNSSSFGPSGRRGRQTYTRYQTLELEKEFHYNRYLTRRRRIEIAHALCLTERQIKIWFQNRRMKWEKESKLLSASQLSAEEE
# ALX1, sequence (Q15699 118-204 L144R): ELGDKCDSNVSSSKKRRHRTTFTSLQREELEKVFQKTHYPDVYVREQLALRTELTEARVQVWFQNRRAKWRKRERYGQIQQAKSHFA
# ALX3 (Homo sapiens, UniProt O95076 139-225, N203Q), sequence (O95076 139-225 N203Q): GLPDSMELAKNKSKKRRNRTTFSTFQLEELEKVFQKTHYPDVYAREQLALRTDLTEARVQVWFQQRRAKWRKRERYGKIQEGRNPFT
# CRX, sequence (O43186 26-111 R41L): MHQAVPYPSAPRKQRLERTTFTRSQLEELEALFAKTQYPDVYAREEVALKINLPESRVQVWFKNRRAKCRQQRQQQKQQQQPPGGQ
# PRRX1 (Homo sapiens, UniProt P54821 80-166), sequence (P54821 80-166): as the sequence (P54821 80-166 F113S) above, with S34F counted along it
# HOXA4, sequence (Q00056 201-287 W262F): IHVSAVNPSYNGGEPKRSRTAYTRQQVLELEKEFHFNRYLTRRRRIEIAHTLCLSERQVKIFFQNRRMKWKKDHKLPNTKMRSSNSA
# ALX3 (Homo sapiens, UniProt O95076 139-225, N203S), sequence (O95076 139-225 N203S): as the sequence (O95076 139-225 N203Q) above, with Q65S counted along it
# ALX3 (Homo sapiens, UniProt O95076 139-225, L168V), sequence (O95076 139-225 L168V): as the sequence (O95076 139-225 N203Q) above, with L30V, Q65N counted along it
# ALX3 (Homo sapiens, UniProt O95076 139-225, L168Q), sequence (O95076 139-225 L168Q): as the sequence (O95076 139-225 N203Q) above, with L30Q, Q65N counted along it
# PROP1 (Homo sapiens, UniProt O75360 56-141, R99H), sequence (O75360 56-141 R99H): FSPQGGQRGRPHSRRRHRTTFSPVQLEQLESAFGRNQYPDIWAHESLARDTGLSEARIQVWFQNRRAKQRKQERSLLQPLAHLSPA
# VAX1 (Homo sapiens, UniProt Q5SQQ9 86-172, T142I), sequence (Q5SQQ9 86-172 T142I): as the sequence (Q5SQQ9 86-172 K157R) above, with T57I, R72K counted along it
# PROP1 (Homo sapiens, UniProt O75360 56-141), sequence (O75360 56-141): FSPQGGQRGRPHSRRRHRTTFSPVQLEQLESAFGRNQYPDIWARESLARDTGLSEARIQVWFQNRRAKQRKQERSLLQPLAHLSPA
# ALX3 (Homo sapiens, UniProt O95076 139-225), sequence (O95076 139-225): as the sequence (O95076 139-225 N203Q) above, with Q65N counted along it
sequence,measurement,setting,value
ATTAATTC,binding signal,ALX4 [1],"13.6 upbm affinity estimate (log intensity, higher = more binding, comparable within an allelic series)"
same,binding signal,PAX4 [2],"11.9 upbm affinity estimate (log intensity, higher = more binding, comparable within an allelic series)"
same,binding signal,PRRX1 [3],"11.1 upbm affinity estimate (log intensity, higher = more binding, comparable within an allelic series)"
same,binding signal,PAX4 [4],"12.5 upbm affinity estimate (log intensity, higher = more binding, comparable within an allelic series)"
same,binding signal,HOXB6,"9.98 upbm affinity estimate (log intensity, higher = more binding, comparable within an allelic series)"
same,binding signal,ALX4 [5],"12.7 upbm affinity estimate (log intensity, higher = more binding, comparable within an allelic series)"
same,binding signal,ALX3 [6],"8.41 upbm affinity estimate (log intensity, higher = more binding, comparable within an allelic series)"
same,binding signal,PAX4 [7],"12.1 upbm affinity estimate (log intensity, higher = more binding, comparable within an allelic series)"
same,binding signal,ALX1,"11.1 upbm affinity estimate (log intensity, higher = more binding, comparable within an allelic series)"
same,binding signal,PAX4 [8],"10.7 upbm affinity estimate (log intensity, higher = more binding, comparable within an allelic series)"
same,binding signal,ALX3 [9],"12.2 upbm affinity estimate (log intensity, higher = more binding, comparable within an allelic series)"
same,binding signal,PAX4 [10],"11.2 upbm affinity estimate (log intensity, higher = more binding, comparable within an allelic series)"
same,binding signal,ALX3 [11],"10.2 upbm affinity estimate (log intensity, higher = more binding, comparable within an allelic series)"
same,binding signal,ALX3 [12],"9.68 upbm affinity estimate (log intensity, higher = more binding, comparable within an allelic series)"
same,binding signal,PAX4 [13],"11 upbm affinity estimate (log intensity, higher = more binding, comparable within an allelic series)"
same,binding signal,ALX3 [14],"8.51 upbm affinity estimate (log intensity, higher = more binding, comparable within an allelic series)"
CTCGGCCA,binding signal,HOXC10 [15],"10.1 upbm affinity estimate (log intensity, higher = more binding, comparable within an allelic series)"
same,binding signal,HOXC10 [16],"10.1 upbm affinity estimate (log intensity, higher = more binding, comparable within an allelic series)"
same,binding signal,PROP1 [17],"6.9 upbm affinity estimate (log intensity, higher = more binding, comparable within an allelic series)"
same,binding signal,PROP1 [18],"6.67 upbm affinity estimate (log intensity, higher = more binding, comparable within an allelic series)"
same,binding signal,PROP1 [19],"6.71 upbm affinity estimate (log intensity, higher = more binding, comparable within an allelic series)"
TATTAAGA,binding signal,HOXC10 [15],"11.2 upbm affinity estimate (log intensity, higher = more binding, comparable within an allelic series)"
same,binding signal,HOXC10 [16],"10.9 upbm affinity estimate (log intensity, higher = more binding, comparable within an allelic series)"
same,binding signal,CRX,"10.6 upbm affinity estimate (log intensity, higher = more binding, comparable within an allelic series)"
GAAGCTCC,binding signal,HOXC10 [15],"10.1 upbm affinity estimate (log intensity, higher = more binding, comparable within an allelic series)"
same,binding signal,HOXC10 [16],"10.1 upbm affinity estimate (log intensity, higher = more binding, comparable within an allelic series)"
CGAGGGCA,binding signal,ALX4 [1],"8.31 upbm affinity estimate (log intensity, higher = more binding, comparable within an allelic series)"
same,binding signal,PRRX1 [3],"9.29 upbm affinity estimate (log intensity, higher = more binding, comparable within an allelic series)"
same,binding signal,ALX4 [5],"8.26 upbm affinity estimate (log intensity, higher = more binding, comparable within an allelic series)"
same,binding signal,PRRX1 [20],"9.63 upbm affinity estimate (log intensity, higher = more binding, comparable within an allelic series)"
CATTAACA,binding signal,HOXC10 [15],"11.8 upbm affinity estimate (log intensity, higher = more binding, comparable within an allelic series)"
same,binding signal,HOXC10 [16],"11.6 upbm affinity estimate (log intensity, higher = more binding, comparable within an allelic series)"
same,binding signal,HOXA4,"11.5 upbm affinity estimate (log intensity, higher = more binding, comparable within an allelic series)"
CGTCCGCC,binding signal,HOXC10 [15],"9.96 upbm affinity estimate (log intensity, higher = more binding, comparable within an allelic series)"
same,binding signal,HOXC10 [16],"10 upbm affinity estimate (log intensity, higher = more binding, comparable within an allelic series)"
same,binding signal,VAX1 [21],"7.19 upbm affinity estimate (log intensity, higher = more binding, comparable within an allelic series)"
same,binding signal,VAX1 [22],"7.31 upbm affinity estimate (log intensity, higher = more binding, comparable within an allelic series)"
same,binding signal,VAX1 [23],"7.05 upbm affinity estimate (log intensity, higher = more binding, comparable within an allelic series)"
CATTCTAA,binding signal,ALX4 [1],"9.79 upbm affinity estimate (log intensity, higher = more binding, comparable within an allelic series)"
TAAGTCGA,binding signal,ALX4 [1],"10 upbm affinity estimate (log intensity, higher = more binding, comparable within an allelic series)"
